Laboratory results taken from PubChem BioAssay (NCI).
Compounds without any hit were thinned out: in the full panel of roughly 83,000, 20% have a hit.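 Growth was measured after 48 h exposure to one concentration of compound in 96-well plates. Values under 10 count as active.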 Unmarked numbers belong to inactive results. Active and inactive are the calls of the source.

How the values were obtained:
Experiment in all cases: NCI-60 one-dose screen, 48 h (100 = growth as untreated, 0 = no growth, -100 = all killed)
Details in all cases: 10 µM unless noted
DU-145 prostate = test system: DU-145 prostate
K-562 leukemia = test system: K-562 leukemia
MALME-3M melanoma = test system: MALME-3M melanoma
MDA-MB-231 breast = test system: MDA-MB-231 breast
RXF 393 renal = test system: RXF 393 renal
SF-268 CNS = test system: SF-268 CNS
SF-295 CNS = test system: SF-295 CNS
SF-539 CNS = test system: SF-539 CNS
UACC-257 melanoma = test system: UACC-257 melanoma
HCT-15 colon = test system: HCT-15 colon
HT29 colon = test system: HT29 colon
SNB-75 CNS = test system: SNB-75 CNS
SNB-19 CNS = test system: SNB-19 CNS
U251 CNS = test system: U251 CNS
PC-3 prostate = test system: PC-3 prostate
SK-MEL-5 melanoma = test system: SK-MEL-5 melanoma
UACC-62 melanoma = test system: UACC-62 melanoma
LOX IMVI melanoma = test system: LOX IMVI melanoma
SK-MEL-28 melanoma = test system: SK-MEL-28 melanoma
M14 melanoma = test system: M14 melanoma

Structure (SMILES) | growth (DU-145 prostate) | growth (K-562 leukemia) | growth (MALME-3M melanoma) | growth (MDA-MB-231 breast) | growth (RXF 393 renal) | growth (SF-268 CNS) | growth (SF-295 CNS) | growth (SF-539 CNS) | growth (UACC-257 melanoma) | growth (HCT-15 colon) | growth (HT29 colon) | growth (SNB-75 CNS) | growth (SNB-19 CNS) | growth (U251 CNS) | growth (PC-3 prostate) | growth (SK-MEL-5 melanoma) | growth (UACC-62 melanoma) | growth (LOX IMVI melanoma) | growth (SK-MEL-28 melanoma) | growth (M14 melanoma) [%]
COc1ccc(C(=O)c2nccc3cc(OC)c(OC)cc23)cc1OC | 104% | 103% | 103% | 85% | 99.4% | 89.3% | 92.6% | 94.3% | -11.2% (active) | 96.7% | 113% | 89.5% | 94.9% | 98.6% | 95.9% | 99.6% | 96.4% | 93.3% | 90.7% | –
C=C(C)[C@@H]1CC[C@]2(C)[C@H](CC[C@@H]3[C@@H]([C@@](C)(O)CCC=C(C)C)CC[C@]32C)[C@@]1(C)CCC(=O)N1CCN(C)CC1 | -80% [100 µM] (active) | 1.77% [100 µM] (active) | -89.6% [100 µM] (active) | -95.8% [100 µM] (active) | -93.7% [100 µM] (active) | -79.4% [100 µM] (active) | -88.7% [100 µM] (active) | -94% [100 µM] (active) | -59.9% [100 µM] (active) | -92.8% [100 µM] (active) | -70.8% [100 µM] (active) | -92.5% [100 µM] (active) | -95.3% [100 µM] (active) | -78.6% [100 µM] (active) | -61.8% [100 µM] (active) | -99.1% [100 µM] (active) | -95.2% [100 µM] (active) | -100% [100 µM] (active) | -92.1% [100 µM] (active) | –
O=C1/C(=C\c2cn(CC(O)CN3CCCCC3)c3ccccc23)c2ccccc2N1c1c(Cl)cccc1Cl (stereo not given) | -99.8% (active) | -35.6% (active) | -65.9% (active) | -81.6% (active) | -87.6% (active) | -76.8% (active) | -82.7% (active) | -82.4% (active) | -98.1% (active) | -72.8% (active) | -85% (active) | -98.6% (active) | -71.2% (active) | -93.8% (active) | -88.7% (active) | -100% (active) | -84% (active) | -85.1% (active) | -94.4% (active) | –
O=[N+]([O-])c1cccc(/C=C/c2ccc3ccccc3n2)c1 | 71.4% | 94.7% | 68.5% | 45.7% | 62.1% | 72.9% | 53.2% | 78.1% | 74.8% | 82.5% | 76.5% | 7.41% (active) | 64.1% | 72.2% | 77.8% | 82% | 82.9% | 70.5% | – | –
CSc1cccc([N+](=O)[O-])c1 | 110% | 96.6% | 103% | 101% | 99% | 110% | 106% | 96.2% | 103% | 100% | 90.2% | 115% | 110% | 109% | – | 99.8% | 98% | 92.5% | 111% | –
COc1ccc2nc3cc(Cl)ccc3c(Nc3ccc(O)c(CN4CCCC4)c3)c2c1 | -9.64% (active) | -6.52% (active) | -86.6% (active) | 11.7% | -84% (active) | 38.5% | 8.91% (active) | -87.4% (active) | -81.1% (active) | 0.129% (active) | -22.8% (active) | 31.5% | 62.5% | 0.559% (active) | – | 41.1% | 51.9% | -68.6% (active) | 82.9% | –
Clc1ccc(/C=N/Nc2nc3ccccc3s2)c(Cl)c1 | 97.9% | 91% | 79.6% | – | 114% | 85.4% | 97.5% | 100% | 93.5% | 85% | 84.1% | 84.3% | 103% | 76.3% | 79.5% | 98.4% | 103% | 84.7% | 114% | 121
COc1cc(/C=C/C(=O)/C=C/c2ccc(-n3ccnc3C)cc2)ccc1O | 54% | 13.2% | 101% | 97.1% | 47.8% | 49.9% | 84.3% | -0.75% (active) | 89.3% | 82.4% | -42.9% (active) | 76.4% | 79.3% | -1.61% (active) | 74.2% | 85.2% | 95.1% | -88.7% (active) | 84.1% | –
O=c1[nH]c2cc(Cl)c(Cl)cc2n2cc3ncccc3c12 | 100% | 65.5% | 128% | 89.4% | 112% | 95.1% | 58.5% | 112% | 97.8% | 85.9% | 67.9% | 67.2% | 86.8% | 72.6% | 72.8% | 84.8% | 57.8% | 81.6% | 120% | –
Nc1ccc(NC(=O)c2ccccc2)c2c1C(=O)c1ccccc1C2=O | 98.5% | 105% | 89.5% | 94.7% | 106% | 99.3% | 105% | 103% | 88.8% | 99% | 104% | 76% | 102% | 105% | 87.2% | 94.2% | 101% | 109% | 113% | –
COc1ccc2c(c1)c(-c1noc(C(=O)c3cn(C)c4ncc(Br)cc34)n1)cn2C | 50.4% | 71% | 28.1% | 25.4% | 27.9% | 62.8% | 89% | 25.7% | 92.8% | 68.4% | 58% | -12.8% (active) | 78.7% | 68.6% | 39.7% | 50.6% | 65.6% | 70.9% | 71.1% | –
Cn1ncc2c(Nc3ccc(O)cc3)nc(Cl)nc21 | 113% | 90.5% | 128% | 93.7% | 96% | 97.7% | 109% | 96.6% | 105% | 97% | 102% | 95% | – | 99.3% | 119% | 100% | 82.6% | 95.7% | 114% | –
COc1ccc(C(C(=O)O)c2ccc(OC)cc2)cc1 | 105% | 105% | 128% | 120% | 128% | 103% | 104% | 105% | 110% | 99.4% | 114% | 72.2% | 113% | 113% | 101% | 110% | 116% | 106% | 107% | –
O=C(N/N=C/c1ccc([N+](=O)[O-])cc1)c1ccc(Br)o1 | 126% | 114% | 106% | 113% | 90.3% | 111% | 83% | 97.8% | 107% | 94.5% | 106% | 105% | 90.2% | 101% | 87.1% | 95.8% | 99.6% | 98% | 110% | –
CCN(CC)CC(C)Nc1ccc(C)c2sc3ccccc3c(=O)c12 (stereo not given) | 82% | 44.2% | 65.2% | 28.7% | 39.5% | 58.9% | 76.2% | 44.2% | 0.527% (active) | 32.5% | 26.8% | 40.3% | 53.8% | 37.4% | 47.6% | -68.1% (active) | 3.87% (active) | 23.3% | 38.9% | –
Cn1cc(-c2nnc(-c3cn(C)c4ncccc34)o2)c2ccccc21 | 60% | 10.3% | 19.3% | 38.5% | 10% | 51.1% | 13.1% | 27.7% | 73.6% | 17.9% | 12.1% | -18.3% (active) | 42.3% | 30.1% | 39.8% | 0.903% (active) | 27.7% | 48.6% | 55.9% | –
Ic1ccc2[nH]cc(SSc3c[nH]c4ccc(I)cc34)c2c1 | 72.5% | 9.29% (active) | 73.2% | 7.64% (active) | 46.4% | -18.1% (active) | -19.1% (active) | 21.3% | 34.6% | 15.6% | 32% | 46.6% | 13.3% | 18.3% | 7.98% (active) | 86.6% | 45.4% | 4.6% (active) | 40.9% | –
CCOc1ccc2sc(NS(=O)(=O)c3ccc(N)cc3)nc2c1 | 119% | 103% | 118% | 106% | 104% | 110% | 109% | 99.5% | 111% | 107% | 109% | 98.2% | 103% | 99.5% | 119% | 106% | 93% | 105% | 117% | –
CCc1ccc(NC(=O)N[C@@H](Cc2cc(F)cc(F)c2)C(=O)N[C@@H]2C(=O)N3C[C@H](O)C[C@H]3C(=O)N3CCOC[C@H]3C(=O)N[C@@H](C)C(=O)N3C[C@H](C)C[C@H]3C(=O)O[C@H]2C)cc1 | 42.6% | 24.7% | 39.4% | 16.1% | 88.1% | 29.1% | 81.9% | 55.8% | 21.5% | 108% | 31.2% | 8.76% (active) | 20.2% | 24.8% | 14.4% | 85% | 29.7% | 41.6% | 39.7% | –
COc1ccc2c(c1)c(-c1noc(-c3cn(C)c4ncc(F)cc34)n1)cn2C | 82.4% | 84.7% | 77.5% | 62.2% | 73.7% | 79.7% | 62.6% | 84.6% | 94.4% | 84.7% | 78.2% | 94.9% | 76.2% | 76.6% | 91.7% | 74.8% | 83.9% | 52.4% | 91.3% | –
CCOC(=O)c1nn(C2CCCCO2)c2ccc(NC(=O)Cn3nnc4ccccc43)cc12 (stereo not given) | 104% | 91.3% | 105% | 96.4% | 125% | 101% | 99.3% | 100% | 100% | 95.9% | 115% | 78.6% | 86.5% | 96.4% | 110% | 99.1% | 99.9% | 96.5% | 106% | –
